Results filed as inconclusive are left out. Calls of active or inactive are those of the source. The call rests on the fitted dose curve; in most records, active means well fitted cell-killing curve with a large enough effect; inconclusive means small, poorly fitted or top-dose-only effect, or effect the other way; inactive means no such curve, though single readings can be large or run the other way.
Potency means the concentration at half of the fitted maximal effect.

The assay can be described thus: Viability qHTS for spleen associated tyrosine kinase inhibitor (SYKi) naive MV4-11 cells (AID 1963823). Further: nearly all actives have a fitted effect of over 40% in size. The settings on record: MV4-11 AML viability, CellTiter-Glo luminescence, 72 h; series mostly up to 45 µM. The method, boiled down: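 SYKi-naive MV4-11 AML cells, 500 per well, were exposed to library compounds for 72 hr at 37 C, 5% CO2. Viability was then read by CellTiter-Glo luminescence after 10 min at room temperature.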
For orientation: In qHTS, concentration-response curves come from the screen itself.
With `CCN1/C(=C/C(C)=O)Sc2ccc(OC(C)=O)cc21`, the Potency was 7.31 µM (active).

On to `Cc1noc(-c2ccc(-c3ccc(C4(C(=O)O)CC4)cc3)cc2)c1NC(=O)O[C@H](C)c1ccccc1`, for which the Potency is 16.6 µM (active). `C/C=C1/[C@H](O[C@@H]2O[C@H](CO)[C@@H](O)[C@H](O)[C@H]2O)OC=C(C(=O)OC)[C@H]1CC(=O)OCCc1ccc(O)c(O)c1`: the Potency entry was “inactive”. Same read-out and setting: the result for `C=C1C(=O)OC2C1CCC1(C)C(O)CCC(=C)C21` (stereo not drawn) reads 9.2 µM (active). In the case of `C=CCc1ccc(O[C@@H]2O[C@H](CO[C@@H]3O[C@@H](C)[C@H](O)[C@@H](O)[C@H]3O)[C@@H](O)[C@H](O)[C@H]2O)cc1`, the Potency result was “inactive”. As to `CC12CCC3c4ccc(O)cc4CCC3C1CC(OC1OC(C(=O)O)C(O)C(O)C1O)C2O` (stereo not drawn), the Potency entry is “inactive”. On the same count and under the same terms, as for `CNC(=O)c1cc(Oc2ccc(NC(=O)c3cccc(C(F)(F)F)c3)cc2)ccn1`, the figure is 11.6 µM (active); as for `CN(c1ccccc1CNc1nc(Nc2ccc3c(c2)CC(=O)N3)ncc1C(F)(F)F)S(C)(=O)=O`, 0.291 µM (active); as for `NCCOCCOCCNC(=O)Cc1ccc(Nc2nc(NCc3ccc(F)cc3)nc(NCC3CCCCC3)n2)cc1`, 2.31 µM (active). The same measure, in the same setting: the result for `C/C=C1/CC2C(=O)Nc3cc(O)c(OC)cc3C(=O)N2C1` (stereo not drawn) reads 16.1 µM (active). Consider `CC(C)S(=O)(=O)c1ccc2nccc(Nc3ccc4scnc4c3)c2c1`, for which the Potency was 8.2 µM (active). On to `N#Cc1ccc(Nc2nc(-c3ccc(O)cc3O)cs2)cc1C(F)(F)F`, for which the Potency is 5.17 µM (active). In the case of `C[C@@H]1O[C@@H](O[C@H]2[C@H](OC(=O)[C@]34CCC(C)(C)C[C@H]3C3=CCC5[C@@]6(C)CC[C@H](O[C@@H]7O[C@H](CO[C@@H]8OC[C@H](O)[C@H](O)[C@H]8O)[C@@H](O)[C@H](O)[C@H]7O)C(C)(C)C6CC[C@@]5(C)[C@]3(C)C[C@H]4O)OC[C@@H](O)[C@@H]2O)[C@H](O)[C@H](O)[C@H]1O[C@@H]1OC[C@H](O)[C@H](O[C@@H]2OC[C@@H](O)[C@H](O)[C@H]2O)[C@H]1O` (stereo partly drawn), the viability (% of control) is 84.1% [at 9.25 µM] (inactive). Regarding `COc1cc2c(Nc3cc(F)c(Cl)c(Cl)c3)ncnc2cc1OCC1CCCN(C)CCC1`, the Potency was 1.16 µM (active). Still for that read-out and setting: the result for `COc1cc2ncnc(N3CCC(Oc4cnc5ccccc5n4)C3)c2cc1OC` (stereo not drawn) reads 0.58 µM (active); that for `CC(/C=C/C1=CC2=CC(=O)C(C)(O)C(O)C2=CO1)=C\C(C)CCO` (stereo not drawn), “inactive”; that for `O=C(O[C@@H]1O[C@H](CO)[C@@H](O)[C@H](O)[C@H]1O)c1c(O)cc(O)cc1/C=C/c1ccccc1`, “inactive”. Same read-out and setting: as for `CCOC(=O)C1=CCCCC1S(=O)(=O)Nc1ccc(F)cc1Cl` (stereo not drawn), the figure is 20.9 µM (active); as for `O=C(/C=C/c1ccc(O)cc1)OC[C@H]1O[C@H](O[C@@]2(CO)O[C@@H](CO)[C@H](O)[C@H]2O)[C@H](O)[C@@H](O)[C@@H]1O`, “inactive”; as for `Cc1cc(-c2ncc(-c3cccnc3)cc2/C=C/c2ccccc2)cnc1-c1cccnc1`, “inactive”.

On to `CC(C)=CCC[C@](C)(O)[C@H]1CC[C@]2(C)[C@@H]1[C@H](O)CC1[C@@]3(C)CC[C@H](O)C(C)(C)C3[C@@H](O[C@@H]3O[C@H](CO)[C@@H](O)[C@H](O)[C@H]3O[C@@H]3OC[C@@H](O)[C@H](O)[C@H]3O)C[C@]12C` (stereo partly drawn), for which the Potency result was “inactive”. Same read-out and setting: as for `C[C@]1(O)CC[C@@H]2C(C(=O)O)=CO[C@@H](O[C@@H]3O[C@H](CO)[C@@H](O)[C@H](O)[C@H]3O)[C@@H]21`, the entry is “inactive”. With `CC(=O)O[C@H]1[C@H](O[C@H]2[C@@H]3C=CO[C@@H](O[C@@H]4O[C@H](CO)[C@@H](O)[C@H](O)[C@H]4O)[C@@H]3[C@@]3(CO)O[C@@H]23)O[C@@H](C)[C@H](OC(=O)/C=C/c2ccccc2)[C@H]1OC(=O)/C=C/c1ccccc1`, the viability (% of control) is 88.5% [at 9.25 µM] (inactive). As for `Fc1ccc(N2CCCCC2)c(NC(=S)c2ccncc2)c1`, the Potency was 11.6 µM (active).

As for `COc1cc(CCO)ccc1O[C@@H]1O[C@H](CO)[C@@H](O)[C@H](O)[C@H]1O`, the Potency entry was “inactive”. With `CC1(C)C2CC[C@]3(C)C(C(=O)C=C4[C@H]5C[C@@](C)(C(=O)O)CC[C@]5(C)CC[C@]43C)[C@@]2(C)CC[C@@H]1O` (stereo partly drawn), the Potency entry was “inactive”. On the same count and under the same terms, the result for `CC(C)(O)C1CCC(C)(C2CCC3(C)C4CCC5C(C)(C(=O)OC6OC(CO)C(O)C(O)C6O)C(O)CC(O)C56CC46CCC23C)O1` (stereo not drawn) reads “inactive”. As to `CC(=O)O[C@H]1CC[C@@]2(CI)C(=CC[C@@H]3[C@@H]2CC[C@]2(C)[C@@H]([C@H](C)CCCC(C)C)CC[C@@H]32)C1`, the viability (% of control) was 88.4% [at 9.25 µM] (inactive).

The record behind these values is PubChem BioAssay (NCATS).
